Measured values reported in PubChem BioAssay (NCATS).
Results filed as inconclusive are left out. The source made the active and inactive calls. Calls follow the shape of the dose curve; as a rule, active = well fitted inhibition curve with a large enough effect; inconclusive = small, poorly fitted or top-dose-only effect; inactive = flat fitted curve, though single readings scatter. Where a SMILES comes first, the peptide text is derived from it. [ ]: non-standard residue; d: D form. 2Abz = Nc1ccccc1C(=O)O

Columns and labels:
[1] = system: CRL-7250; experiment: Cytotoxic Profiling of Annotated Libraries Using Quantitative High-Throughput Screening (AID 1296008); conditions: Five cell lines viability, CellTiter-Glo ATP luminescence, 48-72 h; max response: stronger effect = lower value; as to max response: % is scaled to controls: 0 for no effect and ±100 for the full control effect
Summary of the method: (§1)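 Cytotoxicity was measured as CellTiter-Glo ATP luminescence, read after 10 min at room temperature. Compound treatment of the cells lasted 48 or 72 hr at 37 degrees Celsius in a qHTS format.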

[2] = system: HEK293; experiment: as above; conditions: Five cell lines viability, CellTiter-Glo ATP luminescence, 48-72 h; max response: stronger effect = lower value
Summary of the method: as §1

[3] = system: HaCat; experiment: as above; conditions: Five cell lines viability, CellTiter-Glo ATP luminescence, 48-72 h; max response: stronger effect = lower value
Summary of the method: as §1

[4] = system: KB-3-1; experiment: as above; conditions: Five cell lines viability, CellTiter-Glo ATP luminescence, 48-72 h; max response: stronger effect = lower value
Summary of the method: as §1

[5] = system: NIH3T3; experiment: as above; conditions: Five cell lines viability, CellTiter-Glo ATP luminescence, 48-72 h; max response: stronger effect = lower value
Summary of the method: as §1

[6] = system: HACAT; experiment: qHTS assay to identify novel small-molecules to repurpose for Merkel cell carcinoma treatment (AID 1296009); conditions: MCC and control cell lines, CellTiter-Glo viability, 72 h; at 44.8 µM (top of the series) unless noted
Summary of the method: (§2)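 Cell viability, measured as CellTiter-Glo luminescence, was normalized between DMSO and no-cell wells. The cells had been exposed to 8- or 11-point compound dilutions for 72 hr at 37 degree celsius.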

[7] = system: HEK293T; experiment: as above; conditions: MCC and control cell lines, CellTiter-Glo viability, 72 h; series mostly up to 44.8 µM
Summary of the method: as §2
Also: nearly all actives have a fitted effect of over 60% in size.

Cc1cc(O)c(C(C)C)cc1O[C@@H]1O[C@H](CO)[C@@H](O)[C@H](O)[C@H]1O
inactive: max response [1] -11.2% | outcome [2] | outcome [3] | outcome [4] | max response [5] 1.36% | outcome [6] | Potency [7]

CC1(CCC(=O)O)C(=O)C=CC23CC4CC(OC4(C)C2O)C13 (stereo unspecified)
inactive: max response [1] 3.62% | outcome [2] | outcome [3] | max response [4] 2.02% | outcome [5] | outcome [6] | Potency [7]

CC1OC(O[C@H]2[C@@H](O)C[C@@]3(C)C([C@H](O)C[C@]4(C)C3CC=C3C5CC(C)(C)CC[C@]5(C(=O)OC5OC(CO)C(O)C(O)C5OC5OCC(OC6OCC(OC7OCC(O)C(O)C7O)C(O)C6O)C(OC6OCC(O)(CO)C6O)C5O)CC[C@]34C)[C@]2(C)CO)C(O)C(O)C1O (stereo partly specified)
inactive: outcome [1] | outcome [2] | outcome [3] | max response [4] 0.161% | outcome [5] | outcome [6] inactive [at 9.27 µM] | outcome [7] inactive [at 9.27 µM]

NC(=O)c1cccc(-c2cc(O)cc(OC(=O)NC3CCCCC3)c2)c1
inactive: outcome [1] | outcome [2] | outcome [3] | outcome [4] | max response [5] -15.7% | outcome [6] inactive [at 17.4 µM] | Potency [7]

C=C1C2(CCC(=O)OC2(C)C)CC(OC(=O)/C(C)=C/C)C2(C)C13OC14C(=O)OC(C)(C(=O)C12C(=O)OC4C)C3OC(C)=O (stereo unspecified)
inactive: outcome [1] | outcome [2] | outcome [3] | max response [4] 6.83% | max response [5] 4.63% | outcome [6] inactive [at 17.4 µM] | Potency [7]

COc1cc(C(C)=O)ccc1O[C@@H]1O[C@H](CO[C@@H]2O[C@@H](C)[C@H](O)[C@@H](O)[C@H]2O)[C@@H](O)[C@H](O)[C@H]1O
inactive: max response [1] -2.17% | outcome [2] | outcome [3] | outcome [4] | outcome [5] | outcome [6] inactive [at 17.4 µM] | Potency [7]

CC1(C(=O)O)CCCC2(C)C1CCC13CC(CCC21)C1(CO)OC31 (stereo unspecified)
inactive: max response [1] -3.21% | outcome [2] | outcome [3] | max response [4] 2.68% | outcome [5] | outcome [6] | Potency [7]

C[C@@H]1O[C@@H](O[C@@H]2[C@@H](O)[C@H](O[C@@H]3[C@@H](O)[C@@H](O)[C@H](O[C@H]4[C@H](OC(=O)[C@]56CCC(C)(C)C[C@H]5C5=CCC7[C@@]8(C)C[C@H](O)[C@H](O[C@@H]9O[C@@H](C)[C@H](O)[C@@H](O)[C@H]9O)[C@@](C)(CO)C8CC[C@@]7(C)[C@]5(C)C[C@H]6O)O[C@H](C)[C@H](O)[C@@H]4O)O[C@H]3C)OC[C@H]2O)[C@H](O)[C@H](O)[C@H]1O (stereo partly specified)
inactive: max response [1] 4.2% | outcome [2] | outcome [3] | outcome [4] | outcome [5] | outcome [6] inactive [at 9.27 µM] | outcome [7] inactive [at 9.27 µM]

COc1ccc(C(O[C@@H]2O[C@H](CO)[C@@H](O)[C@H](O)[C@H]2O)C(CO)Oc2ccc(/C=C/CO)cc2OC)cc1O (stereo partly specified)
inactive: outcome [1] | outcome [2] | outcome [3] | outcome [4] | outcome [5] | outcome [6] inactive [at 17.4 µM] | Potency [7]

CCC(C)C1NC(=O)C2CCCN2C(=O)C(C(C)C)NC(=O)c2ccccc2NC(=O)C(Cc2ccc(O)cc2)NC(=O)C(C)NC(=O)C(C(C)O)NC1=O (stereo unspecified) (cyclo([2Abz]VPITAY); configuration not given here)
inactive: max response [1] -3.19% | outcome [2] | outcome [3] | outcome [4] | outcome [5] | outcome [6] inactive [at 17.4 µM] | Potency [7]

COc1cc(C2c3cc(O)c(OC)cc3CC(CO)C2CO)ccc1O (stereo unspecified)
inactive: outcome [1] | outcome [2] | outcome [3] | outcome [4] | outcome [5] | outcome [6] | Potency [7]

COc1ccc(/C=C/C(=O)O[C@H]2[C@@H]3C=CO[C@@H](O[C@@H]4O[C@H](CO)[C@@H](O)[C@H](O)[C@H]4O)[C@@H]3[C@@]3(CO)O[C@@H]23)cc1O
inactive: outcome [1] | outcome [2] | outcome [3] | outcome [4] | max response [5] 2.14% | outcome [6] inactive [at 17.4 µM] | Potency [7]

COc1ccc2c(c1)OC[C@]1(O)c3cc4c(cc3O[C@H]21)OCO4
inactive: max response [1] -0.876% | outcome [2] | outcome [3] | outcome [4] | outcome [5] | outcome [6] | Potency [7]

C[C@@H](O)[C@H](N)C(=O)N1CCC[C@H]1C(=O)N1CCC[C@H]1C(=O)N[C@H](C(N)=O)[C@@H](C)O (H-TPPT-NH2)
inactive: outcome [1] | outcome [2] | outcome [3] | outcome [4] | outcome [5] | outcome [6] inactive [at 9.27 µM] | outcome [7] inactive [at 9.27 µM]

O=C(/C=C/c1ccc(O)cc1)OCC1=C[C@@H](O)[C@@H]2C=CO[C@@H](O[C@@H]3O[C@H](CO)[C@@H](O)[C@H](O)[C@H]3O)[C@H]12
inactive: max response [1] -2.56% | outcome [2] | outcome [3] | outcome [4] | outcome [5] | outcome [6] inactive [at 17.4 µM] | Potency [7]

CC(C)C(C#N)O[C@@H]1O[C@H](CO[C@@H]2OC[C@](O)(CO)[C@H]2O)[C@@H](O)[C@H](O)[C@H]1O (stereo partly specified)
inactive: max response [1] 0.582% | outcome [2] | outcome [3] | max response [4] 5.78% | max response [5] 3.22% | outcome [6] | Potency [7]

CC(=O)N(O)CCCCCN1C(=O)CCC1=O
inactive: outcome [1] | outcome [2] | outcome [3] | max response [4] 2.57% | outcome [5] | outcome [6] | Potency [7]

CC(C)[C@H]1CCC(CO)=C[C@@H]1/C=C(\CO)C(=O)O
inactive: max response [1] -1.21% | outcome [2] | outcome [3] | max response [4] 7.99% | max response [5] -1.04% | outcome [6] | Potency [7]
